What all share (test): qHTS profiling for inhibitors of Plasmodium falciparum proliferation (AID 504749); further: nearly all actives have a fitted effect of over 60% in size
Conditions in all cases: P. falciparum in erythrocytes, SYBR Green DNA, 72 h; series mostly up to 28.7 µM
For orientation: In qHTS, concentration-response curves come from the screen itself.

One test relates to DIV14. In short, it runs like this:
(§1)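 SYBR Green fluorescence of parasite DNA, read after lysis and overnight dark incubation, measured growth over 72 h in erythrocyte culture at 0.3% parasitemia and 2.5% hematocrit. Data normalised to DMSO and 0.29 uM artemisinin, with plate-drift correction.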

The test system of a further test is Dd2. An outline of the steps: as §1
The subject of another test is FAB9. In short, it runs like this:
as §1

The subject of a further test is GB4. An outline of the steps:
as §1

The next test deals with HB3. An outline of the steps: as §1
The next test has as its system ECU. An outline of the steps: as §1
A further test deals with JCK. An outline of the steps: as §1
A further test has as its system CP291. An outline of the steps:
as §1

A further test relates to CP305. An outline of the steps:
as §1

A further test relates to CP315. In short, it runs like this: as §1
In a further test the test system is CP325. An outline of the steps: as §1
The next test has as its system CP329. In short, it runs like this: as §1
The test system of a further test is CP335. In short, it runs like this:
as §1

Another test has as its system DFO2036. In short, it runs like this:
as §1

The subject of the next test is DIV17. An outline of the steps: as §1
The next test relates to DIV30. An outline of the steps:
as §1

A further test concerns ICS. An outline of the steps:
as §1

The next test deals with N140. An outline of the steps:
as §1

The next test concerns P93_24. An outline of the steps: as §1
The next test deals with CP297. An outline of the steps:
as §1

Each structure is given as a SMILES string. Records with an inconclusive call do not appear. Calls of active or inactive are those of the source. The call rests on the fitted dose curve; in most records, active means well fitted inhibition curve with a large enough effect; inconclusive means small, poorly fitted or top-dose-only effect; inactive means flat fitted curve, though single readings scatter.
Potency means the concentration at half of the fitted maximal effect.

For `Cn1ccc2cc3c(cc21)CCN3C(=O)Nc1cccnc1`, the Potency is 12 µM (active) in the test with DIV14 and 15.1 µM (active) in the test with GB4. The Potency entry with Dd2, in the test with FAB9 and in the test with HB3 was “inactive” each time.

On to `Cc1ccc(-c2cc(C(F)(F)F)nn2-c2ccc(S(N)(=O)=O)cc2)cc1`, for which the Potency entry with Dd2, with FAB9, in the test with HB3 and in the test with JCK was “inactive” each time. The Potency in the test with ECU was 10 µM (active); in the test on GB4 it was 13.5 µM (active).

For `OCCN1CCN(CCCN2c3ccccc3Sc3ccc(C(F)(F)F)cc32)CC1`, the Potency is 8.49 µM (active) with CP291; 9.53 µM (active) in the test on CP305; 12 µM (active) with CP315; 6.75 µM (active) with CP325; 13.5 µM (active) with CP329; 4.26 µM (active) in the test with CP335. Further, the Potency in the test with DFO2036 is 7.08 µM (active); with DIV14, 6.75 µM (active); in the test with DIV17, 6.01 µM (active); in the test with DIV30, 8.49 µM (active); in the test on Dd2, 11.2 µM (active); with ECU it was 6.31 µM (active). Moreover, the Potency is 6.01 µM (active) in the test on GB4; 11.2 µM (active) with HB3; 1.58 µM (active) with ICS; 7.08 µM (active) in the test with N140; 6.31 µM (active) in the test on P93_24.

For the compound `CC12CC3CC(C)(C1)CC(N)(C3)C2`, the Potency result with CP291, with CP305, with CP315, with CP325, with CP329 and in the test on CP335 was “inactive” each time. Also, the Potency entry in the test with DFO2036, in the test with DIV30, in the test with ECU, with FAB9, in the test with HB3 and in the test on ICS was “inactive” in each case. For the same compound, the Potency result in the test with JCK and in the test with N140 was “inactive” throughout. Besides, the Potency with Dd2 is 5.01 µM (active); in the test on P93_24, 10 µM (active).

On to `CC[C@@]1(O)C(=O)OCc2c1cc1n(c2=O)Cc2cc3c(CN(C)C)c(O)ccc3nc2-1`, for which the Potency in the test on CP291 was 4.78 µM (active); in the test on CP297 it was 7.57 µM (active); in the test with CP329, 6.75 µM (active); in the test on CP335, 4.78 µM (active); in the test with DFO2036 it was 5.62 µM (active); with Dd2 it was 10 µM (active). Also, the Potency is 3.98 µM (active) in the test with ECU, 5.36 µM (active) with GB4, 7.94 µM (active) in the test on ICS and 4.47 µM (active) in the test with P93_24. Besides, the Potency result with FAB9 is “inactive”.

`CN1CCC(=C2c3ccccc3C=Cc3ccccc32)CC1`: the Potency result in the test on CP291, with CP297, in the test with CP305, in the test with CP315, with CP325 and with CP329 was “inactive” in each case. In addition, the Potency entry in the test with DFO2036, in the test with DIV30, in the test on ECU, with FAB9, in the test with HB3 and in the test on JCK was “inactive” in each case. Moreover, the Potency result in the test on N140 and in the test on P93_24 was “inactive” in each case.

For `O=C1N(c2ccccc2)c2ccccc2C1(Cc1ccncc1)Cc1ccncc1`, the Potency entry in the test on CP291, in the test with CP305, with CP315, in the test on CP325, in the test on CP329 and in the test with CP335 was “inactive” throughout. The Potency result in the test with DFO2036, in the test with DIV14, with DIV17, with DIV30, with Dd2 and with ECU was “inactive” throughout. Also, the Potency result in the test on FAB9, with GB4, in the test on HB3, with JCK, in the test on N140 and in the test on P93_24 was “inactive” in each case.

As for `Clc1ccc2c(c1)C(N1CCNCC1)=Nc1ccccc1O2`, the Potency result in the test on CP291, in the test with CP305, with CP315, with CP325, in the test with CP329 and with DIV30 was “inactive” throughout. In addition, the Potency result in the test on FAB9 and in the test on JCK was “inactive” throughout.

On to `O=c1[nH]cc(F)c(=O)[nH]1`, for which the Potency entry in the test with DFO2036, with FAB9 and with JCK was “inactive” each time. In addition, in the test with GB4, the Potency was 12 µM (active).

Consider `CN(C)C(=N)N=C(N)N`, for which the Potency entry with CP305, in the test with CP325, with CP329, with CP335, in the test on DFO2036 and with Dd2 was “inactive” in each case. Further, the Potency entry in the test with ECU, in the test with FAB9, in the test with HB3, in the test on ICS, in the test with JCK and in the test on N140 was “inactive” in each case. For the same compound, the Potency result in the test on P93_24 is “inactive”.

The values are drawn from PubChem BioAssay (NCATS).
